In the supplement of paper PMC3334620:
In all, about 33,000 sequences were measured (“E-score (-0.5 to 0.5)”: median about -0.056, highest 2% from about 0.38 on). What follows is part of a selection rich in the highest values, with near analogues and random picks from the rest.

target: Stb4 (UniProt P50104); assay: PBM E-score (8-mer binding enrichment) (E-score (-0.5 to 0.5)); higher = stronger / more preferred TF binding; settings: protein concentration: 200 nM; construct: GST-DNA-binding domain
Sequence of UniProt P50104 (P50104 whole entry, the tested form may be a part): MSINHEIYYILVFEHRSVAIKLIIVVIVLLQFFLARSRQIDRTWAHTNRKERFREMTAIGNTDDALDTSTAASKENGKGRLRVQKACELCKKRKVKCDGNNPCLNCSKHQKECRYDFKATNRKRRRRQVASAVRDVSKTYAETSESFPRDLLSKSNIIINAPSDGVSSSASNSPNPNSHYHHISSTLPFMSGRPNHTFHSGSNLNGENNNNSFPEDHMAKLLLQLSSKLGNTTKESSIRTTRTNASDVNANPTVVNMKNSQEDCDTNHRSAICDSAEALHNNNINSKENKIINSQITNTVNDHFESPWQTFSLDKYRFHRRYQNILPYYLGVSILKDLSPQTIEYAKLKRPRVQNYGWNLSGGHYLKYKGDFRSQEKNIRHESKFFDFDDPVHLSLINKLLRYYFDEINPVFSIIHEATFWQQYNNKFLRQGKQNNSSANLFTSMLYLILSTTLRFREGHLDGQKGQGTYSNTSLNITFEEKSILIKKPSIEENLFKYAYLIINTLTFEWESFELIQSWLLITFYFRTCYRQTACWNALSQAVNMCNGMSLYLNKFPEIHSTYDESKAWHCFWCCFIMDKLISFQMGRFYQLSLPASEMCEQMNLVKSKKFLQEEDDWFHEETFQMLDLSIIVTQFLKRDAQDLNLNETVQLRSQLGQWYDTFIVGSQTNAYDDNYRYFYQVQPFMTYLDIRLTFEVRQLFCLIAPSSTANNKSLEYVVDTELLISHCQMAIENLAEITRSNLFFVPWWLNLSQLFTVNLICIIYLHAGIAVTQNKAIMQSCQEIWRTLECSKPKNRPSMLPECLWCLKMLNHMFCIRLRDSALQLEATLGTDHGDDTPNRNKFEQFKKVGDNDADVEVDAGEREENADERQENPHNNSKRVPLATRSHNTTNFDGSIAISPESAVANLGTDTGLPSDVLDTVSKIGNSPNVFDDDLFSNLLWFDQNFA
Experimental: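 Universal 'all 10-mer' protein binding microarrays (Agilent AMADID 015681) probed with GST-tagged S. cerevisiae TFs (full-length or DBD) made by in vitro transcription/translation (PURExpress), about 100-200 nM. Bound TF was detected with fluorescent anti-GST. Each ungapped 8-mer (which stands for itself and its reverse complement) is scored by the PBM enrichment score (E-score), a modified Wilcoxon-Mann-Whitney statistic from -0.5 to +0.5, computed with the Universal PBM Analysis Suite. Scale: above 0.35 generally sequence-specific binding.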

Sequence | PBM E-score
CCTGGGTC | -0.126
GATTAGCA | -0.177
CCGAGCCA | 0.407
CAATTTAC | -0.00625
CTTCGAGA | -0.257
CATTCCGA | 0.449
CCGAATAC | 0.425
CCAAACTC | -0.0175
AACTGGAA | -0.0984
CGGACCGC | 0.29
CACAACGA | 0.0887
ATGCCCAG | 0.0828
ACCGAAAA | 0.337
CTCGGAGA | 0.406
GGATCCTA | 0.122
ACGAATAC | -0.0867
ATTCACAA | -0.0973
CCGCAAGA | 0.151
CCCCGAAG | 0.354
ATCCCGAC | 0.387
CGCACCGC | -0.00306
CGATACTC | 0.065

Sequence | PBM E-score
ATGAGATC | -0.124
TCGCATAA | -0.0545
AAAAATCG | 0.0452
CACGGCCC | 0.0623
GGCAGGCA | 0.0342
GCTTCCGA | 0.473
ATCCGCAG | 0.285
AGTTCGTA | 0.0255
AGCTCGCA | -0.108
CAGGATAC | -0.198
ATTATCCG | 0.475
CAACACAG | -0.278
GACCCCGA | 0.288
GGATCATA | 0.228
CAGCGCGG | 0.148
ACTCCTTA | -0.0987
CCCGGAAC | 0.416
AAATCGGA | 0.399
AGGGAAGA | -0.277
CCGAGAAA | 0.451
ACCGAACC | 0.336
GCTACCCC | -0.0436

Sequence | PBM E-score
ATCTGACA | -0.0757
CTTCCGAC | 0.457
CTTTCGTC | -0.0646
GGAGCCCA | -0.203
CGGGCCGC | 0.309
GAGTCGCA | -0.21
ATTGTAGA | -0.132
ATGCTCGC | -0.239
CCAGTTGC | -0.0304
CAGATCCA | 0.0283
AAAAAGGT | -0.106
GTTTAGAA | -0.0425
CGGAAAAG | 0.373
AGCCCGAG | 0.231
ACCGGATG | 0.385
AGGTGGGG | -0.0596
CACCTCGG | 0.393
ACCGGAAC | 0.419
ATCGGCAC | 0.34
GCCTAGAC | -0.139
TGATCGAA | -0.125
AGGTCGCC | 0.00267

Sequence | PBM E-score
ATATCCAA | 0.0444
ATTCGGCC | 0.271
GACGCGAC | -0.068
AATGGAAA | 0.0387
GAACCCGA | 0.338
CCCGAACG | 0.378
ACGACGGA | 0.22
TCCGAAAA | 0.441
AGGATACG | -0.23
CGATCCGA | 0.475
GCCTGCAA | -0.18
CACTCTTC | -0.0762
ATGGGATG | -0.0874
GGGGCCGA | 0.174
ACTCCGGA | 0.411
CGTTCCGC | 0.412
ATTCCGTG | 0.363
GTCACCAC | -0.103
GGCCGGAA | 0.371
ACGGATGC | 0.298
